Reference: PubChem BioAssay (NCATS)
Inconclusive results are not listed. Active and inactive are the calls of the source. Calls follow the shape of the dose curve; as a rule, active = well fitted inhibition curve with a large enough effect; inconclusive = small, poorly fitted or top-dose-only effect; inactive = flat fitted curve, though single readings scatter.

Biological target: Tyrosyl-DNA phosphodiesterase 1 (Homo sapiens) (UniProt Q9NUW8)
Experiment: Confirmation Assay for Inhibitors of Tyrosyl-DNA Phosphodiesterase (TDP1) (AID 489007); also: nearly all actives have a fitted effect of over 40% in size
Conditions: recombinant human TDP1 enzymatic activity, dose-response
How it was run: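 Compounds are preincubated 15 min at room temperature with 1 nM recombinant human Tdp1. The reaction starts on adding 15 nM FITC-phosphotyrosine DNA substrate, runs 5 min, and is detected by AlphaScreen beads after 10 min.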
Potency is read from the fitted curve at half-maximal effect.

Sequence of Tyrosyl-DNA phosphodiesterase 1 (Homo sapiens) (Q9NUW8 whole entry, looked up): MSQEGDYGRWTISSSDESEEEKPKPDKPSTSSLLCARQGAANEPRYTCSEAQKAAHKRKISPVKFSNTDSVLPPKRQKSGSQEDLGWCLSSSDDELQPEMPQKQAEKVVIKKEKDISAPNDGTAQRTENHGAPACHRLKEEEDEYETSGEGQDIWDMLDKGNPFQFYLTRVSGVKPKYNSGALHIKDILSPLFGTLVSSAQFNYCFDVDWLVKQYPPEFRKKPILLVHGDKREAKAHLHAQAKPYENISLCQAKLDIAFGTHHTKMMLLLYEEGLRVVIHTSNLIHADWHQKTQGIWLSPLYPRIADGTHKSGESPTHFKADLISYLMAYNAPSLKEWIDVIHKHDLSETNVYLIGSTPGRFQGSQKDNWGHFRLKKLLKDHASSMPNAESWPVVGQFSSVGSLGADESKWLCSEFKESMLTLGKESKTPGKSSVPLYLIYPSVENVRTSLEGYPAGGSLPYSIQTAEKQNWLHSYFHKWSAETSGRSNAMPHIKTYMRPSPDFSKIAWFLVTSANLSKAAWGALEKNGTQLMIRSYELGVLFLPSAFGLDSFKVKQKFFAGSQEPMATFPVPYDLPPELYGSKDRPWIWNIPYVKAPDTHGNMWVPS

Question: How did the Potency turn out when `CN(C)C(=O)c1ccc(-c2cncnc2NCc2cccs2)cc1` was run?
Answer: 1780 nM (active)
